Pf Dd2 growth: P. falciparum Dd2 growth inhibition; SYBR Green, 72 h; stronger effect = lower value; activity change, % at 10 µM; hit rate 2.3% among 94,000; AID 1159554; in the data active = activity change below about -80%; inconclusive = no clear call, values can overlap the other calls
C diff HTS: C. difficile growth inhibition | Clostridium difficile clinical isolate growth, OD600, 24 h; stronger effect = lower value | growth activity, negative = inhibition, % at 16 µg/mL (by protocol) | hit rate 0.25% among 86,000 | AID 1259249;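 active = mean growth activity at or below -80% and every replicate also at or below -80%; inconclusive = mean at or below -80% but some replicate above -80%; inactive = mean growth activity above -80%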;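 also: 0% = DMSO wells and -100% = levofloxacin 16 µg/mL wells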
T cruzi growth-1: blocks T. cruzi growth in NIH3T3 culture; T. cruzi beta-gal in NIH3T3, GalScreen luminescence, 90 h; inhibition, % at 8.34 µM; hit rate 5.9% among 77,000;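 active = mean inhibition above about 93%, with at least 55% of replicates each passing it, limit read from the data, passing the limit was not always enough; inconclusive = only one of those two conditions holds; inactive = neither condition holds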
T cruzi growth-2: blocks T. cruzi growth in NIH3T3 host cells | inhibition, % at 8.35 µM | T. cruzi beta-gal in NIH3T3, GalScreen luminescence, 90 h | hit rate 72% among 5,600 | shares compounds with T cruzi growth-1;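 active = mean replicate inhibition above about 95% and at least 55% of replicates individually reaching it, limit read from the data; inconclusive = only one of the two criteria is met; inactive = neither criterion is met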
T cruzi growth-3: inhibitors of T. cruzi proliferation. shares compounds with T cruzi growth-1. T. cruzi beta-gal in NIH3T3, GalScreen luminescence, 90 h. inhibition, % at 2.09 µM. hit rate 21% among 5,600;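 active = mean inhibition above about 95%, with at least 55% of replicates also reaching it, limit read from the data; inconclusive = meets just one of the two conditions; inactive = meets neither condition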;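 also: plate controls were neutral control median for no effect and positive control median for full effect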
NIH3T3 tox: kills mouse NIH/3T3 fibroblasts; shares compounds with T cruzi growth-1; NIH/3T3 viability, CellTiter-Glo ATP luminescence, 90 h; cytotoxicity (signal decrease), % at 8.35 µM; hit rate 14% among 5,600; AID 651742;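 active = mean signal decrease across replicates above about 35% based on untreated-well scatter, with enough replicates individually passing, limit read from the data; inconclusive = no rule stated though some were filed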;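 also: 0% = median of neutral control wells and 100% = median of positive control wells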
NIH3T3 tox 2: kills mouse NIH/3T3 fibroblasts; shares compounds with T cruzi growth-1; NIH/3T3 viability, CellTiter-Glo ATP luminescence, 90 h; inhibition, % at 24.9 µM; hit rate 56% among 5,600;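 active = mean loss of cell viability signal at or above a set limit, and enough replicates individually reaching it; inconclusive = meets only the mean limit or only the replicate share; inactive = meets neither condition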;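 also: 0% = median of neutral control wells and 100% = median of positive control wells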
Numbers without * were called inactive; ? = inconclusive; . = no result given. Hits are enriched below; roughly 6.8% of the tested compounds scored in any of these assays.

SMILES | Pf Dd2 growth | C diff HTS | T cruzi growth-1 | T cruzi growth-2 | T cruzi growth-3 | NIH3T3 tox | NIH3T3 tox 2
C[C@H]1CN([C@@H](C)CO)S(=O)(=O)c2ccc(Br)cc2O[C@@H]1CN(C)S(=O)(=O)c1ccccc1F | -35 | 3 | 87 | . | . | . | .
CC=Cc1ccc2n(c1=O)C[C@H]1[C@H](CO)[C@@H](C(=O)NCc3ccccc3)[C@@H]2N1C (mixture of isomers) | 8 | -3 | 96* | 43 | 19 | 9 | 5
COc1cccc(CN(C)C[C@H]2OCc3ccccc3-c3ccccc3C(=O)N([C@H](C)CO)C[C@@H]2C)c1 | -20 | -12 | 65 | . | . | . | .
Cc1ccc(S(=O)(=O)N(C)C[C@H]2OCCCC[C@H](C)Oc3ccc(NC(=O)Cc4ccccc4)cc3C(=O)N([C@H](C)CO)C[C@@H]2C)cc1 | -76 | . | 43 | . | . | . | .
O=C(CN1CCOCC1)N1CCCCN2[C@H](CO)[C@@H](c3ccc(/C=C/c4ccccc4)cc3)[C@H]2C1 | -6 | -2 | 10 | . | . | . | .
C[C@@H]1CN([C@H](C)CO)S(=O)(=O)c2ccc(C#Cc3ccc(F)cc3)cc2O[C@@H]1CN(C)S(=O)(=O)c1ccc(F)cc1 | -63 | 8 | ? | ? | 112* | 12 | 71*
Cc1cccc(S(=O)(=O)N2CCCCN3[C@H](CO)[C@@H](c4ccc(C#C[C@@H](C)O)cc4)[C@@H]3C2)c1 | -34 | -2 | 66 | . | . | . | .
CCCNC(=O)N[C@@H]1CC[C@@H](CC(=O)N2CCN(C)CC2)O[C@H]1CO | 1 | . | -57 | . | . | . | .
C[C@H](CO)N1C[C@H](C)[C@@H](CN(C)C(=O)CN2CCOCC2)Oc2ncc(C#CCN(C)C)cc2C1=O | 48 | 3 | -24 | . | . | . | .
C[C@@H]1CN([C@@H](C)CO)S(=O)(=O)c2ccc(C#CCN(C)C)cc2O[C@@H]1CN(C)Cc1ccc2c(c1)OCO2 | -54 | 3 | 85 | . | . | . | .
COc1cccc(S(=O)(=O)N2CCCCN3[C@H](CO)[C@@H](c4ccc(C#CC5CC5)cc4)[C@@H]3C2)c1 | 3 | -13 | ? | 107* | 100* | 11 | 22
Cc1ccccc1S(=O)(=O)N1CCCCN2[C@H](C1)[C@@H](c1ccc(-c3cccc(F)c3)cc1)[C@@H]2CO | 5 | 19 | ? | 111* | 65 | 29 | 73*
O=C(c1cccc(F)c1)N1CCCCN2[C@H](C1)[C@@H](c1ccc(-c3ccc(F)cc3)cc1)[C@@H]2CO | -2 | 45 | 93 | . | . | . | .
O=C(c1cccc(F)c1)N1CC[C@@H]2[C@H](CO)Nc3ccc(C#Cc4cccc(F)c4)cc3[C@@H]21 | -37 | 60 | 93 | . | . | . | .
C[C@H]1CCCCO[C@H](CN(C)Cc2ccc(C(F)(F)F)cc2)[C@@H](C)CN([C@@H](C)CO)C(=O)c2cc(NC(=O)NC3CCCCC3)ccc2O1 | 5 | 4 | 64 | . | . | . | .
COc1ccc2c3c(n(C)c2c1)[C@H](CO)N(Cc1ccccc1F)CC31CN(C(C)=O)C1 | -25 | 6 | . | . | . | . | .
C[C@@H]1CN([C@@H](C)CO)S(=O)(=O)c2ccc(C#CC3CC3)cc2O[C@@H]1CN(C)C(=O)C1CCCCC1 | -16 | 9 | 100* | 105* | 88 | 14 | 20
C[C@H]1CN([C@@H](C)CO)C(=O)c2cc(NC(=O)Nc3cccc4ccccc34)ccc2O[C@@H]1CN(C)Cc1ccc(Cl)c(Cl)c1 | -24 | -2 | 101 | . | . | . | .
CO[C@@H]1CN(C)C(=O)c2ccc(NS(=O)(=O)c3ccc(C)cc3)cc2OC[C@@H](C)N(Cc2nccs2)C[C@@H]1C | -7 | . | 45 | . | . | . | .
N#C[C@@H]1[C@@H](c2ccc(C3=CCCCC3)cc2)[C@@H](CO)N1S(=O)(=O)c1ccccc1 | -38 | 9 | 96* | 102* | 56 | 55* | 60*
O=C(c1ccc(F)cc1)N1CC(=O)N2[C@H](CO)[C@@H](c3ccc(C#Cc4ccc(F)cc4)cc3)[C@H]2C1 | -29 | -1 | . | . | . | . | .
COc1ccc(CN(C)C[C@@H]2OCCCC[C@H](C)Oc3ccc(NC(=O)Nc4ccc(OC)cc4)cc3C(=O)N([C@@H](C)CO)C[C@@H]2C)cc1 | -81* | . | 100* | 107* | -7 | 11 | 63*
Cc1ccc(S(=O)(=O)N(C)C[C@H]2Oc3c(NC(=O)C4CCOCC4)cccc3C(=O)N([C@H](C)CO)C[C@@H]2C)cc1 | 0 | -6 | 5 | . | . | . | .
COc1ccc(NC(=O)Nc2ccc3c(c2)C(=O)N([C@H](C)CO)C[C@H](C)[C@H](CN(C)CC2CCCCC2)OCCCC[C@@H](C)O3)cc1 | -62 | -1 | 67 | . | . | . | .
CC(=O)N1CCCCN2[C@H](C1)[C@@H](c1ccc(C#Cc3ccccc3F)cc1)[C@@H]2CO | -21 | -12 | 112* | ? | 28 | 30 | 106*
SMILES | Pf Dd2 growth | C diff HTS | T cruzi growth-1 | T cruzi growth-2 | T cruzi growth-3 | NIH3T3 tox | NIH3T3 tox 2
CC=Cc1ccc2n(c1=O)C[C@@H]1[C@@H](CO)[C@H](C(=O)NCc3ccc(F)cc3)[C@H]2N1C (mixture of isomers) | 0 | -1 | 41 | . | . | . | .
COCC(=O)N(C)C[C@H]1Oc2cc(-c3ccc(C)cc3)ccc2S(=O)(=O)N([C@H](C)CO)C[C@H]1C | . | -10 | 4 | . | . | . | .
Cc1cccc(S(=O)(=O)N(C)C[C@H]2OCc3ccccc3-c3c(n(C)c4ccccc34)C(=O)N([C@@H](C)CO)C[C@H]2C)c1 | -85* | . | 99* | 100* | 108* | -5 | 18
C[C@@H]1CCCCO[C@H](CN(C)S(=O)(=O)c2ccccc2)[C@@H](C)CN([C@@H](C)CO)C(=O)c2cc(NC(=O)Nc3ccccc3)ccc2O1 | -45 | . | 5 | . | . | . | .
O=C(CN1CCOCC1)N1CCCCN2[C@H](CO)[C@H](c3ccc(/C=C/c4ccccc4)cc3)[C@H]2C1 | -71 | -5 | 100* | 97* | 62 | 25 | 105*
C[C@@H]1CN([C@@H](C)CO)C(=O)c2cc(C#CC3(O)CCCC3)cnc2O[C@@H]1CN(C)C(=O)Nc1ccc2c(c1)OCO2 | -2 | -1 | . | . | . | . | .
C[C@@H]1CN([C@H](C)CO)S(=O)(=O)c2ccc(C#CC3CC3)cc2O[C@@H]1CN(C)C(=O)C1CCC1 | -32 | 0 | 57 | . | . | . | .
Cc1ccc(S(=O)(=O)N(C)C[C@H]2OCCCC[C@@H](C)Oc3ccc(NC(=O)Nc4ccccc4)cc3C(=O)N([C@@H](C)CO)C[C@H]2C)cc1 | -74 | -2 | ? | 106* | 103* | -17 | 19
Cc1ccccc1S(=O)(=O)N1CCCCN2[C@@H](CO)[C@@H](c3ccc(C#CCN(C)C)cc3)[C@@H]2C1 | -53 | 2 | 99* | 107* | 89 | ? | 103*
Cc1ccc(S(=O)(=O)N[C@@H]2C=C[C@@H](CC(=O)N3CCC(Cc4ccccc4)CC3)O[C@H]2CO)cc1 | -18 | . | 87 | . | . | . | .
Cc1cc(C(=O)Nc2cccc3c2O[C@@H](CN(C)Cc2ccccc2)[C@H](C)CN([C@@H](C)CO)C3=O)n(C)n1 | -3 | -1 | 19 | . | . | . | .

Screening data from PubChem.
